High-throughput results deposited in PubChem by The Scripps Research Institute Molecular Screening Center.
GPR151 ag: activators of human GPR151; Q8TDV0; PathHunter beta-arrestin GPR151 cells, luminescence; activation, % at 11.2 µM; 650,000 tested, 1% active; in the data active means activation above about 4.9%;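 further: 0% = median of compound wells and 100% = cells with positive control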
MITF primary: blocks human microphthalmia-associated transcription factor | 650,000 tested, 0.91% active | AlphaScreen MITF homodimerization, bead proximity signal | AID 1259374 | inhibition, % at 2.6 µM; in the data active means inhibition above about 50%;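 further: 0% = vehicle wells with protein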
Target sequence (O75030 whole entry, looked up): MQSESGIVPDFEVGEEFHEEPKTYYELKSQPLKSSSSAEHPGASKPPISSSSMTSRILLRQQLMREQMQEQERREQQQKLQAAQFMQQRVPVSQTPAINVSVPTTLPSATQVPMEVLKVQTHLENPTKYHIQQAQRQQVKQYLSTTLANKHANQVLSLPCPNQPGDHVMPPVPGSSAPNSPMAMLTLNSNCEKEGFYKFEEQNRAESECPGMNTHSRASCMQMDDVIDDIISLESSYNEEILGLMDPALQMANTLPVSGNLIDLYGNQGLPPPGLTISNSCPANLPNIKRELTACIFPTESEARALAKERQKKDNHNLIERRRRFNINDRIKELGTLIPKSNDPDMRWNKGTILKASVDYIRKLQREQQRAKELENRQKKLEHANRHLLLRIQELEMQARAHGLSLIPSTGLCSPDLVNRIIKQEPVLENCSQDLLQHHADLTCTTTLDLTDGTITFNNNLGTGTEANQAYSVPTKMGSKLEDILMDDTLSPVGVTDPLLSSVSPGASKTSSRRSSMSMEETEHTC
TEAD-YAP block: TEAD-YAP interaction inhibition; HEK-TIYL cells, TEAD-Gal4/YAP UAS-luciferase luminescence; inhibition, % at 9.12 µM; 640,000 tested, 1.4% active; in the data active means inhibition above about 32%;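 further: 0% = median of test compound wells and 100% = reference inhibitor wells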
FBW7 act: human FBW7 E3 ligase activation, primary screen | Q969H0 | AlphaScreen FBW7–phospho-cyclin E peptide binding, activator screen | normalized activity (activation), % at 26.1 µM | 650,000 tested, 0.13% active | AID 1259310; in the data active means normalized activity above about 1.9%;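 further: purified mutant Fbw7 with reduced substrate affinity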
MITF confirm: confirmation of human MITF inhibitors. shares compounds with MITF primary. AlphaScreen MITF homodimerization, biotin/His-MITF beads. inhibition, % at 2.6 µM. 4,700 tested, 16% active. AID 1259372;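 active means inhibition above a cutoff derived from the DMSO control wells, cut at about 28% in these data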;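 further: 0% = MITF dimer wells with DMSO only; inhibitors lower the bead chemiluminescence by keeping MITF from dimerizing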
AlphaScreen intf2: counter-screen: compounds optically interfering with AlphaScreen; inhibition, % at 2.6 µM; 4,700 tested, 7.6% active; LysRS AlphaScreen counterscreen, signal interference, triplicate; shares compounds with MITF primary;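 active means inhibition above a cutoff derived from the DMSO control wells, cut at about 30% in these data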
An asterisk follows results filed as active; . = no result shown. Rows were chosen to be rich in hits. Some 3.4% of all compounds tested hit in one or more screens of this group.

SMILES | GPR151 ag | MITF primary | TEAD-YAP block | FBW7 act | MITF confirm | AlphaScreen intf2
COc1ccc(-n2ncc3c(Nc4ccc(Cl)c(Cl)c4)ncnc32)cc1 | -0.8 | 8.1 | 22.8 | -0.1 | . | .
COc1ccccc1N1CCN(C2CCN(C3CCCCC3)CC2)CC1 | -0.8 | 69.2* | -2.0 | -0.1 | -8.4 | -1.5
Fc1ccccc1CN1CCN(Cc2cccc(Oc3ccccc3)c2)CC1 | 0.0 | 71.8* | -5.6 | 0.0 | 5.9 | 3.3
COc1cc(CN2CCN(C3CCN(Cc4ccccc4)CC3)CC2)cc(OC)c1OC | -1.1 | 59.4* | 3.3 | -0.2 | -4.6 | -2.4
CSc1nc2sccn2c(=O)c1C(=O)NCC(F)(F)F | -0.6 | 20.2 | 4.0 | 0.1 | . | .
O=[N+]([O-])c1ccc(S(=O)(=O)N2CCN(Cc3ccccc3Cl)CC2)cc1 | 1.5 | 61.7* | -3.0 | 0.1 | 15.2 | 15.1
Cc1ccc(NS(=O)(=O)c2ccc3c(c2)OCCN3C)cc1C | 0.9 | 3.5 | 20.2 | -0.1 | . | .
COc1cccc(C2C(C(=O)OC(C)C)=C(C)NC3=C2C(=O)CC(C)(C)C3)c1OC (configuration not stated) | 0.2 | 64.2* | 4.9 | 0.5 | 11.0 | 16.8
COc1ccc(OC)c(CN2CCN(Cc3cccc(Cl)c3)CC2)c1 | -0.8 | 72.9* | -1.9 | -0.2 | 7.2 | 8.7
CCCCCOC(=O)c1ccc(NC(=O)c2ccc(I)c([N+](=O)[O-])c2)cc1 | -1.3 | 11.3 | -6.1 | 0.2 | . | .
COc1cccc(CN(CCN(C)C)Cc2ccccc2)c1OC | -0.1 | 52.1* | 3.6 | -0.1 | -5.6 | -2.6
O=C(CNC1CCCCCC1)Nc1ccc(CN2CCCCC2)cc1 | 0.3 | 67.1* | 4.7 | 0.0 | 8.4 | 14.6
COc1ccccc1NC(=O)N1CCCC1C(=O)NCc1ccccc1F (configuration not stated) | 0.9 | 10.3 | 3.6 | -0.1 | . | .
CCc1ccc(NC(=O)CNCC(C)O)cc1 (configuration not stated) | 2.5 | 55.6* | -8.6 | -0.1 | -15.6 | 0.5
CCC(C)NCCOCCOc1ccc(C)cc1 (configuration not stated) | -0.1 | 48.7 | 10.0 | 0.0 | . | .
CC(C)CC(=O)N1CCN(Cc2cccc(C(F)(F)F)c2)CC1 | 0.3 | 55.7* | 19.2 | 0.1 | -10.8 | -7.6
CCNC(=O)N1CCC(C(=O)NC(c2ccccc2)c2ncccc2C)CC1 (configuration not stated) | -1.1 | 2.6 | -0.1 | -0.4 | . | .
CCOC(=O)CSc1c([N+](=O)[O-])nc(C)n1Cc1ccccc1 | 2.3 | 3.8 | -13.5 | -0.1 | . | .
O=C(CSc1nnc(-c2ccncc2)o1)c1cccc([N+](=O)[O-])c1 | 0.3 | -1.8 | -11.9 | -0.5 | . | .
Cc1ccc(NC(=O)c2cnn3c(C(F)(F)F)cc(-c4ccco4)nc23)cc1 | -0.4 | 4.3 | -5.4 | 0.0 | . | .
CCC1(C)Cc2c(sc3nc(SCC(=O)O)[nH]c(=O)c23)CO1 (configuration not stated) | -1.5 | 15.0 | 1.8 | 1.1 | . | .
OC[C@@H]1CCCN1c1ccnc2c(-c3cnn(Cc4ccccc4)c3)cnn12 | 0.7 | 11.1 | -57.5 | -0.1 | . | .
COc1cc(CN2CCN(Cc3ccccn3)CC2)cc(OC)c1OC | -0.8 | 79.0* | -4.8 | -0.1 | 0.7 | 14.8
COc1ccc(N=c2oc3c(C)ncc(CO)c3cc2C(N)=S)cc1 | -1.0 | -5.4 | -5.3 | 0.0 | . | .
CC(=O)c1ccc(NC(=O)N2CCN(Cc3nc4ccccc4[nH]3)CC2)cc1 | -1.0 | 3.5 | -1.0 | 0.0 | . | .
SMILES | GPR151 ag | MITF primary | TEAD-YAP block | FBW7 act | MITF confirm | AlphaScreen intf2
COc1ccc(NC(=O)C2=CC(c3cccc(OC)c3)=NS(=O)(=O)N2C)cc1 | 0.3 | -1.3 | 13.0 | 0.2 | . | .
O=C1CSC(=S)N1CCCCCCN1C(=O)CSC1=S | -0.4 | -17.0 | -4.6 | -0.2 | . | .
O=C(CCC1(Cc2ccc(F)cc2)CCC(=O)N1)NCc1ccsc1 (configuration not stated) | -1.7 | 11.6 | 10.3 | 0.2 | . | .
CCC(C)NCCOCCOc1ccc(Cl)c(Cl)c1 (configuration not stated) | 1.4 | 66.5* | -5.8 | -0.1 | -2.7 | -4.9
COc1ccccc1OCCN1CCOCC1 | -0.6 | 53.9* | -3.5 | 0.0 | 6.0 | 8.9
Cc1ccc(C)c(CN2CCN(CCOCCO)CC2)c1 | -0.8 | 80.8* | -1.2 | -0.1 | 17.1 | 7.5
CC(C)(C)n1ncc2c(=O)n(Cc3cccc(F)c3)cnc21 | 0.6 | 54.5* | 6.8 | 0.1 | 13.8 | 18.1
FC(F)SCc1ccc(CNC2CCN(Cc3ccccc3)CC2)o1 | 1.0 | 53.8* | 0.6 | 0.1 | 15.4 | 18.7
O=C(/C(Br)=C/NCCCn1ccnc1)C(F)(F)F | -0.4 | 64.8* | 5.8 | -0.2 | 39.9* | 99.1*
O=C(O)[C@H]1CCc2ccccc2N1C(=O)c1ccccc1F | -0.3 | -16.2 | -1.1 | 0.2 | . | .
Clc1ccccc1CN1CCN(Cc2cccnc2)CC1 | -0.6 | 82.6* | -3.4 | -0.2 | 9.6 | 12.3
FC(F)(F)c1ncn(-c2ccc(Nc3nccc(-c4cncc(N5CCOCC5)c4)n3)cc2)n1 | -0.2 | -7.9 | -9.2 | 0.0 | . | .
CC(=O)c1ccc(OCCN2CCCCC2)cc1 | -0.2 | 31.8 | -3.0 | -0.3 | . | .
CCN(CC)C(=O)C1CCCN(Cc2ccc([N+](=O)[O-])o2)C1 (configuration not stated) | 0.9 | 56.4* | 13.7 | 0.5 | 3.5 | 9.2
CCOc1ccc(NC2=NCC(=O)N2Cc2ccc(F)cc2)cc1 | 0.1 | 2.0 | -8.0 | 0.0 | . | .
CC(=O)NCc1c(C)ncc2c1CCN(C(=O)c1csc(-c3cccs3)n1)C2 | 1.0 | 16.6 | 7.5 | 0.1 | . | .
Cc1ccc(CNC(=O)C2CCN(S(=O)(=O)c3c(C)[nH]c(=O)[nH]c3=O)CC2)cc1 | -0.1 | 12.4 | 14.4 | -0.1 | . | .
CCCNC(=O)c1cc(-c2ccccn2)nc2ccccc12 | 0.5 | 9.2 | 9.0 | -0.1 | . | .
COCCNCCOc1ccc(C(C)C)c(C)c1 | -1.6 | 60.4* | 4.9 | -0.1 | 10.9 | 12.0
COc1cc(OC)c(OC)cc1CN1CCN(Cc2cccc(Cl)c2)CC1 | -0.6 | 81.6* | -0.5 | 0.5 | 13.8 | 18.9
Cc1c(C(=O)NC2CCCCCC2)sc2ncn(Cc3cccc(F)c3)c(=O)c12 | -0.3 | 22.8 | -7.3 | 0.5 | . | .
COc1ccccc1Nc1nc(-c2sc(C)nc2C)cs1 | 1.1 | 18.4 | -49.5 | 0.5 | . | .
O=C1CCCN1CCCNc1cc(N2CCOCC2)ncn1 | 0.1 | 0.8 | -3.5 | -0.1 | . | .
COc1cc(CN2CCN(Cc3ccccc3Br)CC2)c([N+](=O)[O-])cc1OC | 0.6 | 71.1* | -3.0 | 0.6 | 21.8 | -0.5
c1ccc2c(c1)CCN(c1nc(NC3CC3)c3ncn(-c4ccsc4)c3n1)C2 | 1.8 | -1.4 | 25.1 | 0.0 | . | .
SMILES | GPR151 ag | MITF primary | TEAD-YAP block | FBW7 act | MITF confirm | AlphaScreen intf2
CN1CCN(C(=O)CC2CSc3nc4c(cnn4-c4ccccc4)c(=O)n32)CC1 (configuration not stated) | 1.2 | -8.1 | -2.1 | -0.1 | . | .
COc1c(Cl)cc(Cl)cc1/C=N/N=C(\N)c1nonc1N | 0.5 | -24.6 | -44.8 | 0.1 | . | .
COc1cc(C(=O)NCCC(=O)NC2CCCCCCC2)cc(OC)c1OC | -0.9 | 78.1* | 6.8 | -0.1 | -0.6 | 1.2
O=C(COc1ccc(Cl)cc1Cl)NNc1ccc([N+](=O)[O-])cc1 | 0.8 | -6.1 | 3.0 | -0.1 | . | .
O=C(C[n+]1cccc2ccccc21)c1ccc(-c2ccccc2)cc1 | -1.2 | 23.4 | 5.6 | 0.3 | . | .
c1cc(NC2CCCNC2)n2ncc(-c3ccoc3)c2n1 (configuration not stated) | 1.0 | 68.2* | -62.5 | 0.1 | 10.9 | 16.6
